# In PubChem BioAssay (NCATS):
# Records with an inconclusive call do not appear. A call without a number means that no potency is given here. Activity calls are given as the source filed them. Calls come from the whole dose curve; as a rule, active = well fitted curve in the direction sought with a large enough effect; inconclusive = small, poorly fitted or top-dose-only effect, or another doubt; inactive = no such curve, though single readings can be large; an effect the other way counts as inactive or inconclusive. Bridge positions count the residues as written; N and C are the ends. Square brackets hold non-standard residues; d marks the D form. Side chains are listed from the residue outwards. Peptide text beside a SMILES is read from it. * marks the point of attachment. Phg(4-OMe) = COc1ccc([C@H](N)C(=O)O)cc1; d(aIle) = CC[C@H](C)[C@@H](N)C(=O)O; d(aThr) = C[C@@H](O)[C@@H](N)C(=O)O; NMeF = CN[C@@H](Cc1ccccc1)C(=O)O; Isobutyryl = CC(C)C(=O)*
# Legend:
# [1] = system: Zika virus NS2B-NS3 protease (linked construct); assay: Primary screen NINDS Rhodamine qHTS for Zika virus inhibitors (AID 1347160); note: nearly all actives have a fitted effect of over 55% in size; note: potency is the fitted concentration of half-maximal effect
# Method in brief: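 Enzyme (25 nM, linked NS2B-NS3) was preincubated 15 min with compound in 10 mM Tris-HCl pH 8.0, 0.01% Tween 20. Rhodamine110 substrate (1.5 microM) was then added and fluorescence read at start and after 15 min.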
# [2] = Secretion counterscreen for inhibitors of the SERCaMP assay screened against the NCATS CANVASS Library (AID 1347390);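 note: light from luciferase secreted into medium read as a measure of general secretion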; note: potency is the fitted concentration of half-maximal effect
# Method in brief: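 Natural products are titrated in an 11-point series up to 77 uM onto SH-SY5Y-GLuc STOP cells for 20 h. Secreted reporter activity is measured as coelenterazine-driven luminescence, with Brefeldin A on each plate.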
# [3] = Viability qHTS for inhibitors of the SERCaMP assay screened against the NCATS CANVASS Library (AID 1347400); note: nearly all actives have a fitted effect of over 70% in size; note: potency is the fitted concentration of half-maximal effect
# Method in brief: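 Measures loss of viability in SERCaMP reporter SH-SY5Y cells treated for 48 h with compounds; luminescent ATP detection by CellTiter-Glo.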
# [4] = Redox Reaction Profiling qHTS: Assay Interference Panel against the NCATS CANVASS Library (AID 1347401); note: potency is the fitted concentration of half-maximal effect
# Method in brief: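 Quantitative HTS over an 11-point series was run in HEPES pH 7.3 with 50 mM NaCl, 200 uM DTT and 5 uM resazurin. Initial and 15-min resorufin fluorescence readings were taken.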
# [5] = U-118MG Cancer Cell Toxicity qHTS against the NCATS CANVASS Library (AID 1347351); note: potency is the fitted concentration of half-maximal effect
# Method in brief: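 Following a 4 h pre-incubation of 1000 seeded cells, compounds were pinned in an 11-pnt dilution series and left for 72 h; viability then came from CellTiter-Glo.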
# [6] = UWB1.289-WTBRCA1 Cancer Cell Toxicity qHTS against the NCATS CANVASS Library (AID 1347354)
# Method in brief: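 Using an ATP-based luminescent reagent after three days of treatment, toxicity is scored across an eleven-concentration range in wells holding 1000 cells each.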
# [7] = KB-3-1 Cancer Cell Toxicity qHTS against the NCATS CANVASS Library (AID 1347366); note: nearly all actives have a fitted effect of over 75% in size; note: potency is the fitted concentration of half-maximal effect
# Method in brief: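 Cytotoxicity toward KB-3-1 cells (500/well, DMEM + 10% FBS) was scored by CellTiter-Glo luminescence following 72 hr exposure at 37C, with bortezomib titrated as control.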
# [8] = G06 Cancer Cell Toxicity qHTS against the NCATS CANVASS Library (AID 1347368); note: nearly all actives have a fitted effect of over 60% in size; note: potency is the fitted concentration of half-maximal effect
# Method in brief: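 Quantitative HTS in G06 cells (dog glioma): 72 hr treatment, 11 concentrations, then ATP-based luminescent viability readout; bortezomib 0.1 nM–4.6 uM final as reference.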
# [9] = Vero-766 cells viability qHTS against the NCATS CANVASS Library: Counterscreen for Zika virus inhibition assay (AID 1347394); note: nearly all actives have a fitted effect of over 60% in size; note: potency is the fitted concentration of half-maximal effect
# Method in brief: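 Counterscreen for toxicity: Vero 766 cells exposed 72 h to an 11-point compound series, viability by CellTiter-Glo.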
Structure (SMILES),Potency [1],Potency [2],Potency [3],Potency [4],Potency [5],Potency [6],Potency [7],Potency [8],Potency [9]
COc1cc2c(cc1OC)[C@@H](c1ccc3c(c1)OCO3)C(C)C(C)C2=O (stereo partly specified),inactive,inactive,inactive,inactive,–,–,–,–,–
C/C=C/C1C=CC2CC(C)CC(C)C2C1C(=O)CC(=O)NC(CO)C/C=C/CCCCC (stereo unspecified),11 µM (active),–,–,inactive,inactive,inactive,–,–,–
CC(C)[C@]12CC[C@@]3(C)[C@H](C)CC[C@H](O)[C@@]3(CC1)c1cc3c(cc12)[nH]c1ccccc13,27.7 µM (active),–,inactive,–,inactive,–,–,–,–
C=C1CC[C@@H](O[C@H]2C[C@@](O)([C@H](C)NC(=O)c3[nH]c(C)c(Cl)c3Cl)[C@H](O)[C@@H](C)O2)[C@@H]2C=C[C@H](C)C(/C(O)=C3/C(=O)[C@H](C(C)C)N([C@@H]4O[C@H](C)[C@H](OC(N)=O)[C@H](OC(C)=O)[C@@H]4OC)C3=O)[C@@H]12 (stereo partly specified),15.6 µM (active),–,inactive,–,–,–,–,–,–
C/C=C(/C)c1cc(O)c(C)c2c1Oc1cc(O)cc(C)c1C(=O)O2,24.7 µM (active),–,–,–,–,inactive,inactive,–,–
CC(C)C[C@@H]1c2c(O)c(C=O)c(O)c(C=O)c2O[C@]2(C)C=C[C@@H](C(C)C)C[C@H]12,13.9 µM (active),inactive,–,–,–,inactive,inactive,inactive,inactive
COc1cc(/C=C/C(=O)OC[C@@H](Cc2ccc(O)c(OC)c2)[C@@H](COC(=O)/C=C/c2ccc(O)c(OC)c2)Cc2ccc(O)c(OC)c2)ccc1O,31.1 µM (active),38.4 µM (active),–,inactive,10.6 µM (active),–,20.9 µM (active),14.8 µM (active),–
CC[C@H]1[C@H](C)[C@H](c2cc(OC)c(OC)cc2OC)[C@@H](C)[C@H](c2cc(OC)c(OC)cc2OC)[C@@]12C=C(OC)C(=O)C=C2OC,27.7 µM (active),–,–,–,–,inactive,–,23.5 µM (active),–
C/C=C(/C)c1c(Cl)c(OC)c(C)c2c1Oc1c(Cl)c(O)c(Cl)c(C)c1C(=O)O2,1.39 µM (active),inactive,inactive,inactive,inactive,–,–,inactive,–
COc1ccc2[nH]c3c(c2c1)CCN1C[C@H]2C[C@@H](OC(=O)c4cc(OC)c(OC)c(OC)c4)[C@H](OC)[C@@H](OC)[C@H]2C[C@H]31,inactive,–,–,–,–,–,–,1.48 µM (active),inactive
O[C@H]1c2ccccc2-c2c3c(cc4c2[C@@H]1NCC4)OCO3,49.3 µM (active),–,38.1 µM (active),–,–,inactive,–,16.6 µM (active),–
C=C[C@@]1(C)CC[C@@H]([C@H](C)C(=O)/C=C/C(C)(C)O)O1,55.3 µM (active),inactive,–,–,inactive,inactive,–,–,–
CC[C@H](C)[C@H]1NC(=O)[C@@H](NC(=O)C(C)C)[C@@H](C)OC(=O)[C@H](COC(=O)CNC(C)=O)NC(=O)[C@@H]([C@@H](C)O)NC(=O)[C@H](Cc2ccccc2)N(C)C(=O)[C@H](c2ccc(OC)cc2)NC1=O (Isobutyryl-T[d(aIle)][Phg(4-OMe)][NMeF][d(aThr)]S([Gly-Ac]); ester 1-C),inactive,inactive,–,inactive,inactive,–,inactive,inactive,–
C/C1=C/[C@@H](C)[C@H](O)[C@@H](O)/C=C/CC/C=C/C(=O)O[C@@H]1[C@H](C)C(=O)CCCC1CC(=O)NC(=O)C1,inactive,–,–,inactive,inactive,–,–,–,inactive
CCC(=O)N[C@@H](C[C@H](C)C(Cl)(Cl)Cl)C(=O)N1C(=O)C=C(OC)[C@@H]1CC(C)C,inactive,–,inactive,inactive,inactive,–,–,–,–
CO[C@H]1[C@@H](OC(=O)/C(C)=C\[C@@H]2O[C@@H]2[C@H]2O[C@H]2C)[C@H](O)[C@H](OCC23C[C@@H]4[C@H](C)CC[C@H]4C4(C=O)CC2C=C(C(C)C)C34C(=O)O)O[C@@H]1C (stereo partly specified),22 µM (active),–,inactive,–,–,inactive,inactive,inactive,–
C=C1CC[C@@H](Br)C(C)(C)[C@]12CC=C(C)C(=O)C2,inactive,inactive,–,inactive,inactive,–,inactive,–,–
CC(C)=CCC[C@]12c3cc4c(cc3CC[C@@]1(C)[C@H](C)CC[C@@H]2O)[nH]c1ccccc14,24.7 µM (active),inactive,–,inactive,inactive,inactive,–,–,–
CN1CC[C@]2(c3cccc4c3N[C@H]3N(C)CC[C@@]43[C@]34CCN(C)[C@H]3Nc3ccccc34)c3ccccc3N[C@H]12,inactive,19.3 µM (active),15.2 µM (active),–,7.49 µM (active),–,–,7.43 µM (active),20.9 µM (active)
C[C@H]1C=C[C@H]2CCCC[C@@H]2[C@H]1C(=O)[C@H]1CC2=C(C(=O)O)CCN2C1=O,11 µM (active),inactive,–,–,–,–,inactive,–,inactive
O=C1CC2OCC=C3CN4C5CC3C2[C@@H]2N1c1ccccc1[C@]52C[C@@H]4C1=C[C@H]2C3CC4N(CC[C@@]45c4ccccc4N(C1=O)[C@@H]25)C/C3=C/CO (stereo partly specified),inactive,inactive,–,inactive,–,inactive,–,23.5 µM (active),inactive
C[n+]1cc2cc(C(N)=O)[nH]c3c(=N)c(Cl)c(N)c1c23,44 µM (active),inactive,42.8 µM (active),1.92 µM (active),–,inactive,inactive,–,inactive
C/C=C(/C)c1c(Cl)c(O)c(C)c2c1Oc1c(Cl)c(O)c(Cl)c(C)c1C(=O)O2,1.96 µM (active),inactive,–,inactive,–,inactive,inactive,–,7.41 µM (active)
